HEK293 tox = cytotoxic in the GLP-1 receptor inverse agonist counter-screen | 410,000 compounds, 0.13% hits | HEK293 cAMP-luciferase reporter cells, luminescence, 24 h | Potency, µM (top dose mostly 38.3 µM), for the others: at the top dose activity change, negative = inhibition, actives largely listed as inhibitors | AID 624418;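 note: loss of luciferase light is scored as toxicity; % is set by controls: 0 for no effect and ±100 for the full control effect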
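Step one: seed cells (200 cells/uL, DMEM with 10% Nu serum, 1% pen-strep). Step two: 12-hour incubation at 37 deg C. Step three: pin 23 nL compound, incubate 24 hr. Step four: add luciferase reagent, read luminescence 12 min later.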
GLP1R inv ag = acts as inverse agonist at human GLP-1 receptor; HEK293 GLP-1R CRE-luciferase, luminescence, 24 h; GLP-1R form is constitutively active; Potency, µM (highest dose often 38.3 µM), for the others: top-dose activity change, negative = inhibition, hits mostly inhibitors; P43220; AID 624417; 410,000 compounds, 1.6% hits; note: % is set by controls: 0 for no effect and ±100 for the full control effect; nearly all actives have a fitted effect of over 55% in size
Target sequence (P43220 whole entry, looked up): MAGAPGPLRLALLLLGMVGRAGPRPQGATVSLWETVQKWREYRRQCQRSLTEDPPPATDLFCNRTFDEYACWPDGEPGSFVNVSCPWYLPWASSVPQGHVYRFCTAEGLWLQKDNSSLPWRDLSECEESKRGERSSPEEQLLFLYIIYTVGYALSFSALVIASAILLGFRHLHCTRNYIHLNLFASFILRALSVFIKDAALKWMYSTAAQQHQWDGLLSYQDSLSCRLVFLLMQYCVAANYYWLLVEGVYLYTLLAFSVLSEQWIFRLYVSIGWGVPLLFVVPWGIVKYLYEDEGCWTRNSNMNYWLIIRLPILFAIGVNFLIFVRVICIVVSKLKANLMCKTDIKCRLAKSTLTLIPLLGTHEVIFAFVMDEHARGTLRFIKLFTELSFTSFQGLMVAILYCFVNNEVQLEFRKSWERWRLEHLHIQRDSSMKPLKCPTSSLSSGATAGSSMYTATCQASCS
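Assay principle: reduced luminescence from a cAMP-responsive reporter in HEK293 cells co-expressing a constitutively active GLP-1R. Conditions: 24 hr compound incubation, 37 deg C, 5% CO2.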
Mito fusion act = blocks mitochondrial division or promotes mitochondrial fusion. Potency, µM (top dose mostly 46.1 µM), inactives show top-dose growth rescue (activation), most hits filed as activators. 320,000 compounds, 0.23% hits. S. cerevisiae fusion-defective mutant growth rescue, CellTiterGlo 48 h; note: % of control where 0% means no effect; nearly all actives have a fitted effect of over 45% in size
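S. cerevisiae fusion-defective temperature-sensitive mutants (e.g. fzo1-1, mgm1-5) grown 48 h at 37C in YPEG (ethanol/glycerol non-fermentable) medium with 23 nl compound per well; growth rescue read as CellTiterGlo luminescence.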
BRCA1 expr up = activators of BRCA1 expression; 380,000 compounds, 1.1% hits; MCF7-BRCA1-FFLuc reporter, luminescence, 48 h; response scale: scaled: vehicle 0%, 10 µM genistein 100%; Potency, µM (top dose mostly 46.1 µM), without a hit: at the top dose activation, hits mostly activators; note: nearly all actives have a fitted effect of over 80% in size
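Quantitative HTS in MCF7 cells stably reporting BRCA1 expression via firefly luciferase. Compound treatment lasts 48 h at 37 °C in phenol-red free MEM. Activation is expressed relative to genistein at 10 microM and DMSO.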
GLP1R ag = agonists of human GLP-1 receptor. Potency, µM (doses to about 45.6 µM), for the others: top-dose activation, actives largely listed as activators. P43220. 380,000 compounds, 0.007% hits. HEK293 GLP-1R CRE-luciferase, luminescence, 4-6 h; cells express a hypersensitive GLP-1R form; note: % of control where 0% means no effect
Numbers without * were called inactive; ? = inconclusive; . = no result shown; [ ] = dose if it differs, or a comment. An excerpt weighted towards active compounds, which were near 2.8% of everything screened. Calls come from the whole dose curve; as a rule, active = well fitted curve in the direction sought with a large enough effect; inconclusive = small, poorly fitted or top-dose-only effect, or another doubt; inactive = no such curve, though single readings can be large; an effect the other way counts as inactive or inconclusive. Potency is the fitted concentration of half-maximal effect.

SMILES	HEK293 tox	GLP1R inv ag	Mito fusion act	BRCA1 expr up	GLP1R ag
Cc1ccc(C(=O)OCC(=O)N2CCOCC2)c(C)c1	2.4%	3.6%	-2.4%	47.5%	7.7%
COC(=O)c1c(C)[nH]c(C)c1C(=O)c1ccccc1Cc1ccccc1	4.6%	1.9%	2.91µM*	-17.4%	26.8%
O=S(=O)(c1ccc(N=C2NN=C(c3cc(F)ccc3F)CS2)cc1)N1CCOCC1	-27.7%	?	13.2%	-20.3%	1.4%
CC1(C)CC(NS(=O)(=O)c2ccc(Cl)cc2)CC(C)(C)N1	-1.9%	?	-1.3%	13.7%	-10.2%
Cc1sc(=NC(=O)c2ccco2)n(C)c1-c1ccc(Cl)cc1	10.1%	0.0%	7.3%	6.31µM*	6.0%
Cc1csc(N=Nc2ccc(N(C)C)cc2)[n+]1[O-]	3.98µM*	?	.	?	-6.9%
CCOC(=O)c1c(NC(=O)C(NCCN(C)C)c2ccccc2)sc2c1CCCC2 (configuration not stated)	3.98µM*	?	-35.8%	-91.8%	19.8%
CCCc1cc(=O)oc2c(C)c3occ(C)c3cc12	-2.5%[1.53 µM]	5.1%	10µM*	2.4%	3.3%
COc1cccc(NC(=O)c2cnc[nH]2)c1	2.4%	1.5%	2.1%	67.5%	7.0%
Cc1oc(-c2ccc(Cl)cc2)cc1C(=O)NC1CCN(Cc2ccccc2)CC1	0.0%	?	12.3%	-56.1%	3.3%
CN1CCC/C1=C/C=C1\SC(=S)NC1=O	?	13.5%	-5.6%	10µM*	14.1%
CC(OCC(O)CN(C)Cc1nc2ccccc2c(=O)[nH]1)c1ccc(Cl)cc1 (configuration not stated)	-26.8%	10µM*	2.9%	-46.1%	22.9%
COCCN1CCN(C(=O)c2ccc3c(c2)S(=O)(=O)c2ccccc2C3=O)CC1	5.5%	5.8%	.	-3.1%	-4.0%
COc1ccc(NC(=O)CN2CCCCC2)c([N+](=O)[O-])c1	-27.2%	22.3%	-3.3%	10µM*	27.1%
O=C(CCC(=O)N1CCOc2ccccc21)NCCCN1CCCCC1	-7.8%	21.7%	0.6%	9.5%	7.4%
CCOC(=O)c1ccc2[nH]c(C)c(C)c2c1	14.5%	-28.9%	.	12.6µM*	20.6%
COC(=O)c1ccc(NC(=O)CN2CCN(CC#N)CC2)cc1	4.7%	13.7%	-15.9%	11.6%	0.3%
COC(=O)c1cc(-c2ccc(OC)cc2)n[nH]1	-3.1%	53.9%	5.6%	?	1.5%
CC(C)Cc1ccc(-c2ccc3nccn3c2)cc1	8.6%	4.0%	.	14.1µM*	18.9%
COc1ccc(CNC(=O)CCCCCNc2nc(=S)[nH]c3ccccc23)cc1	-5.9%	-19.8%	9.8%	-8.9%	10.5%
COc1ccc2cc(OCC(=O)NNC(=O)Nc3ccc(F)cc3)ccc2c1	10.3%	-2.6%	0.9%	19.1%	3.0%
COc1ccc(C)cc1NC(=O)Nc1ccc(C(=O)N2CCCC2)cc1	-24.9%	18.2%	0.6%	7.94µM*	6.2%
COc1cccc(C(C)(O)c2nc(-c3ccc(Cl)cc3)cs2)c1 (configuration not stated)	-6.7%	?	.	0.0%	7.6%
CC(=O)c1c(C)[nH]c(C(=O)OCC(=O)N(C)c2c(N)n(Cc3ccccc3)c(=O)[nH]c2=O)c1C	-5.4%	10.7%	3.7%	0.9%	8.6%
O=C(Cn1ncc(Cl)c(Cl)c1=O)N1CCc2ccccc21	5.62µM*	?	-7.9%	-100.1%	-8.6%
SMILES	HEK293 tox	GLP1R inv ag	Mito fusion act	BRCA1 expr up	GLP1R ag
Cc1cccc(N2CCN(C(=O)c3ccc(CS(=O)c4cccc(Cl)c4)o3)CC2)c1C (configuration not stated)	?	1µM*	.	.	.
CN1CCN(/N=C/c2ccc(OCc3ccccc3)cc2)CC1	-17.5%	?	-2.8%	7.94µM*	-3.7%
Clc1ccc(CSc2ncnc3c2ncn3C2CCCCO2)cc1 (configuration not stated)	0.3%	11.2µM*	.	51.0%	30.7%
FC(F)(F)c1cccc(NC(=S)N(CCCN2CCCC2)Cc2cccn2Cc2ccc(Cl)cc2)c1	-92.6%	6.31µM*	8.4%	-89.6%	2.7%
COc1cc2ccccc2cc1C(=O)N(CCN(C)C)c1nc2c(C)cccc2s1	-6.3%	?	-19.5%	-12.3%	3.2%
c1ccc(CCNc2ncnc3ccccc23)cc1	-0.7%	?	-1.8%	2µM*	-4.5%
CCN1CCN(c2ccc(NC(=O)c3cc(OC)c(OC)c(OC)c3)cc2)CC1	-2.0%	0.0%	2.8%	-9.5%	-2.7%
Cc1cc(C)c2c(n1)sc1c(N3CCN(C)CC3)ncnc12	-0.3%	18.8%	5.4%	-17.3%	4.0%
Cc1ccc(C)c(N2CCN(C(=O)c3ccccc3Br)CC2)c1	12.9%	?	1.6%	-28.7%	0.8%
CC1=NN(c2ccccc2)C(=O)/C1=C\C=C1/N(C)c2ccccc2C1(C)C	-23.5%	?	?	-15.7%	6.8%
O=C(Nc1ccc(SC(F)F)cc1)c1ccc(F)cc1	0.5%	?	-0.5%	3.16µM*	17.6%
CC(C)NC(C(=O)Nc1cc(Cl)cc(Cl)c1)c1ccccc1 (configuration not stated)	-11.6%	7.94µM*	-2.1%	-38.9%	-3.7%
CCOC(=O)c1cnc2c(C)c(Cl)ccc2c1NCCc1ccc(OC)c(OC)c1	0.6%	30.9%	.	.	.
COc1ccc(C(=O)Nc2ccccc2C(=O)Nc2cc(C)ccn2)cc1	-6.1%	6.0%	-4.2%	2.24µM*	4.7%
O=C(COc1ccccc1[N+](=O)[O-])Nc1ccc2c(c1)CCC2	-0.4%	11.4%	7.6%	10µM*	18.6%
C=CCc1cccc(CNc2nc3ccccc3n2CC)c1O	-23.3%	5.01µM*	0.7%	-34.4%	9.0%
Cc1cccc(C)c1Nc1n[nH]c(=S)s1	1.9%	4.4%	.	1.0%	-0.2%
Cc1ccc(NCC(=O)N/N=C/c2cccc(Oc3ccccc3)c2)cc1	2.9%[1.53 µM]	?	14.9%	-48.9%	-0.2%
CCOc1ccc(-c2c(C)nn3c(C)c(C(=O)NCCc4ccc(Cl)cc4)cnc23)cc1OCC	-9.9%	?	.	.	.
COC(c1ccccc1)c1nnc(CCC(=O)N(C)CCOc2ccccc2)o1 (configuration not stated)	11.0%	?	8.9%	?	5.7%
COc1cccc(-c2onc3ccc(C(=O)/C=C/N(C)C)cc23)c1	-12.8%	4.6%	18.0%	-54.3%	12.5%

Assay outcomes (PubChem)
